Data from PubChem BioAssay AID1159580 (chemical genetic matrix, 2015).
The campaign covered roughly 5,500 compounds. About 2,000 (36%) were called active. Inconclusive results (about 18%) are left out. Rule as the data show it: active = normalized growth mostly below about 0.91 (no sharp cut-off); inconclusive = no clear call, values can overlap the other calls; inactive = mostly above about 0.92. The list shows a part of the results.

Experiment: chemical genetic growth profiling, strain panel (AID 1159580);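 also: tested at 20 µM; growth read once vehicle control cultures reached saturation at 30 °C; 1 = growth at the plate median or of vehicle wells; lower values mean less growth of the strain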
Settings: S. cerevisiae deletion strains, growth OD
[1] = locus YAL013W, strain DEP1, hits give low values
[2] = locus YDR150W, strain NUM1, hits give low values
[3] = locus YGR078C, strain PAC10, hits give low values
[4] = locus YMR263W, strain SAP30, hits give low values
[5] = locus YPL241C, strain CIN2, hits give low values

Measured: normalized growth

OCc1ccc(-c2nn(Cc3ccccc3)c3ccccc23)o1
inactive: [1] 0.925 | locus YAL040C, strain CLN3, hits give low values 1.06 | locus YCL061C, strain MRC1 (second series), hits give low values 1 | [2] 1.02 | locus YDR363W, strain ESC2, hits give low values 1.01 | locus YER002W, strain NOP16, hits give low values 0.988 | [3] 0.986 | [4] 0.991 | locus YNL175C, strain NOP13, hits give low values 0.977 | locus YNL197C, strain WHI3, hits give low values 0.972 | locus YNL224C, strain SQS1, hits give low values 0.981 | locus YOR083W, strain WHI5 (second series), hits give low values 0.95 | [5] 1.02
active: locus YGR229C, strain SMI1, hits give low values 0.841

CCOC(=O)c1[nH]c(Cc2[nH]c(C(=O)OCC)c(C)c2C)c(C)c1C
inactive: [1] 1 | locus YBR229C, strain ROT2, hits give low values 1.02 | locus YCL061C, strain MRC1, hits give low values 1.02 | locus YDL101C, strain DUN1, hits give low values 1.03 | locus YDL134C, strain PPH21, hits give low values 1.01 | [2] 0.978 | locus YEL061C, strain CIN8, hits give low values 1.01 | [3] 1.02 | locus YHR030C, strain SLT2, hits give low values 1.06 | locus YHR087W, strain rtc3, hits give low values 1.01 | locus YJR043C, strain POL32, hits give low values 1.04 | locus YKL190W, strain CNB1, hits give low values 1.01 | locus YLR039C, strain RIC1, hits give low values 0.981 | locus YLR058C, strain SHM2 (second series), hits give low values 1.02 | locus YLR085C, strain ARP6, hits give low values 1.01 | locus YLR262C, strain YPT6, hits give low values 0.981 | locus YML094W, strain GIM5, hits give low values 0.988 | locus YMR219W, strain ESC1, hits give low values 1.01 | [4] 1.02 | locus YMR307W, strain GAS1, hits give low values 0.948 | locus YNL153C, strain GIM3, hits give low values 1.02 | locus YNL298W, strain CLA4 (second series), hits give low values 1.04 | locus YNL322C, strain KRE1, hits give low values 1 | locus YNR030W, strain Alg12, hits give low values 1.04 | locus YPL055C, strain LGE1, hits give low values 0.994 | [5] 1.01 | locus YPR135W, strain CTF4, hits give low values 1.08
